Source: PubChem BioAssay AID602383 (National Center for Advancing Translational Sciences (NCATS), 2012)

Molecular target: Pyruvate kinase PKM (Homo sapiens) (UniProt P14618)
Assay: qHTS for Activators of Human Muscle Isoform 2 Pyruvate Kinase: Muscle Isoform 1 Assay
Settings: purified hPK-M1, ATP generation, Kinase-Glo luminescence, 1 h; series mostly up to 58.2 µM; activity change, positive = activation: at the top concentration; active = well fitted curve in the direction sought with a large enough effect; inactive = no such curve, though single readings can be large or run the other way
Method: Human pyruvate kinase muscle isoform 1 (hPK-M1) enzyme was supplied as a highly purified (>95% pure) preparation from Harvard Medical School and assayed for its ability to generate ATP from ADP using phosphoenolpyruvate (PEP) as a substrate. ATP generation was detected in a coupled reaction by luciferase-mediated luminescence, an ATP-dependent process. Pyruvate kinase substrates, PEP and ADP, were present in the assay at Km and approximately 10-fold below Km respectively. The enzyme was assayed at an intermediate level of activity to screen for both inhibitors and activators. NIH Chemical Genomics Center [NCGC] NIH Molecular Libraries Probe Centers Network [MLPCN] MLPCN Grant: MH085679 Assay Submitter (PI): Matthew G. Vander Heiden, Harvard Medical School
Three uL of substrate mix (at r.t.) in assay buffer (50 mM Imidazole pH7.2, 50 mM KCl, 7 mM MgCl2, 0.01% Tween 20, 0.05% BSA) was dispensed into white solid bottom 1,536 well microtiter plates so that the final concentrations of substrates in the assay were 0.1 mM ADP and 0.5 mM PEP. 23 nL of compound were delivered by a pin tool and 1 uL of enzyme mix (final concentration of 1 nM) in assay buffer (4 degree Celsius) was added. Plates were incubated at room temperature for 1 hour. Two uL of detection mix (Kinase-Glo, Promega; at 4 degree Celsius protected from light) was added and luminescence read by a ViewLux (Perkin Elmer) at 1 second exposure/plate. Data were normalized to the uninhibited (row 31). Additionally, a no enzyme and 5-fold enzyme control was dispensed in row 32, split equally between the two conditions.

Sequence of Pyruvate kinase PKM (Homo sapiens) (P14618 whole entry, looked up, canonical isoform): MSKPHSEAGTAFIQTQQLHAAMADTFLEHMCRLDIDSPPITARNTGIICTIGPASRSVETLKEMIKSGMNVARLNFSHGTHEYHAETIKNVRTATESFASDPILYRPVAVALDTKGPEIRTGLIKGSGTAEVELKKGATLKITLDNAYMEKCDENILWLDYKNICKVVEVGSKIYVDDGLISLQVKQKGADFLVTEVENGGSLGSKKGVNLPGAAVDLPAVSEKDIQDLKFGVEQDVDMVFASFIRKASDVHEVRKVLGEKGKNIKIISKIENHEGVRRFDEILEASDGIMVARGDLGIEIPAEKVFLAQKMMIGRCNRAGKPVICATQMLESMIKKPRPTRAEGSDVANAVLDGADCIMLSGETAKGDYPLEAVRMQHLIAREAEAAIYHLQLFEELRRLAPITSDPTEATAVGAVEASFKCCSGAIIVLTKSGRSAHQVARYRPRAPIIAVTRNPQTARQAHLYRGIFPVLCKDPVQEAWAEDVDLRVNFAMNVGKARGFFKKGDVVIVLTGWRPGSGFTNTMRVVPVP

Activity change, positive = activation, inactive:
Cc1cc2c(s1)c1cnn(Cc3cc(F)ccc3F)c(=O)c1n2C 11.1%
COc1cccc(Cn2ncc3c4sc(S(C)=O)cc4n(C)c3c2=O)c1 (stereo unspecified) -3.35%
Cc1cc2c(s1)c1cnn(Cc3c(Cl)ccc(C)c3F)c(=O)c1n2C 7.26%
Cc1cc2c(s1)c1cnn(Cc3cc(F)c(F)cc3F)c(=O)c1n2C 8.28%
Cc1cc2c(s1)c1cnn(Cc3ccc(F)cc3F)c(=O)c1n2C 7.13%
Cn1c2cc(S(C)=O)sc2c2cnn(Cc3cccc(N)c3)c(=O)c21 (stereo unspecified) 1.03%
